Assay in all cases: PBM binding z-score (relative to random genomic background probes); higher = stronger binding; sequences stand for … in GC…GCGATTGACAGCGTAGAATGAAGG
For experiment [1], the system named is RARb homodimer (NR concentration 270 nM). The procedure, abridged:
(§1)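 Each nuclear receptor dimer, without ligand, was incubated for 1 h on custom Agilent 4×180K protein-binding microarrays. Binding was detected with antibodies against each partner (one per run), and scanned fluorescence was regression-normalized. The binding z-scores are referenced to random human genomic background probes.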

For experiment [2], the system named is RARg:RXRa (NR concentration 270 nM, RXRa partner concentration 90 nM). The procedure, abridged: as §1
The test system of experiment [3] is RARg homodimer (NR concentration 270 nM). The procedure, abridged:
as §1

The test system of experiment [4] is RXRa DBDmut IVT, anti-RXR (DBD mutation: RXRa K156A/R161A, NR concentration 90 nM). A digest of the protocol: as §1
The test system of experiment [5] is RXRa homodimer (NR concentration 180 nM). The procedure, abridged:
as §1

The subject of experiment [6] is THRa:RXRa (NR concentration 90 nM, RXRa partner concentration 90 nM). The procedure, abridged:
as §1

The subject of experiment [7] is THRa homodimer (NR concentration 90 nM). A digest of the protocol: as §1
The subject of experiment [8] is VDR homodimer (NR concentration 270 nM). The procedure, abridged: as §1

Regarding CAAACTAGGTCACAGAGATCAAAGTCCGTGCGTA, the PBM binding z-score amounted to 3.1 in experiment [1]; 4.52 in experiment [2]; 4.87 in experiment [3]; 1.59 in experiment [4]; 3.84 in experiment [5]; 3.28 in experiment [6]. Moreover, the PBM binding z-score came out at 1.27 in experiment [7] and 0.964 in experiment [8].

Turning to GGAACGAGGGCATTCGAGTTGATAGTATGGCGAT, the PBM binding z-score in experiment [1] came out at 0.948; in experiment [2], 1.22; in experiment [3], 1.61; in experiment [4], 3.39; in experiment [5] it was 0.99; in experiment [6], 3.38. The PBM binding z-score in experiment [7] worked out at 0.0512; in experiment [8], 3.37.

Consider TCTCGGAGGACTCGAAAGGTCAGAGCTCGACATC, for which the PBM binding z-score is 4.25 in experiment [1]; 3.85 in experiment [2]; 3.31 in experiment [3]; 0.558 in experiment [4]; 3.57 in experiment [5]; 2.68 in experiment [6]. The PBM binding z-score in experiment [7] is 0.256; in experiment [8] it was 0.189.

Consider CCTAGTTGGTCAGGAGGTCACCCACCGGATATGA, for which the PBM binding z-score was 4.11 in experiment [1]; 4.91 in experiment [2]; 4.4 in experiment [3]; -0.0796 in experiment [4]; 4.2 in experiment [5]; 3.47 in experiment [6]. Moreover, the PBM binding z-score in experiment [7] is 2.51; in experiment [8] it was 2.4.

On to CGTACAAGGTCAGCAGGTCAGTGAAAGCGACGTG, for which the PBM binding z-score is 5.11 in experiment [1]; 6.42 in experiment [2]; 6.72 in experiment [3]; 3.07 in experiment [4]; 5.36 in experiment [5]; 3.93 in experiment [6]. Moreover, the PBM binding z-score in experiment [7] was determined as 2.42; in experiment [8] it was 1.68.

Regarding ATCGAAAGGTCGTGAGATGAGTATACAGAAAGGC, the PBM binding z-score came out at 2.35 in experiment [1]; 4.27 in experiment [2]; 3.47 in experiment [3]; 0.915 in experiment [4]; 5.21 in experiment [5]; 2.19 in experiment [6]. The PBM binding z-score was -0.531 in experiment [7] and 0.66 in experiment [8].

Consider TCAGACAGGTAAAGGTAACTCAGGTACGCAGTCG, for which the PBM binding z-score in experiment [1] stood at 0.829; in experiment [2] it was 0.751; in experiment [3], 0.576; in experiment [4], 1.53; in experiment [5] it was 1.08; in experiment [6], 1.67. Further, the figures for the PBM binding z-score in experiment [7] and in experiment [8] were 0.705 and 0.388, respectively.

The record behind these values is the supplement of paper PMC6555819.
